High-throughput results deposited in PubChem BioAssay by National Center for Advancing Translational Sciences (NCATS).
Hits are enriched below; roughly 1.4% of the tested compounds scored in any of these assays.
MmCpn inh = Inhibitors of TCP-1 ring complex (TRiC) of Methanococcus maripaludis (MmCpn): qHTS. AID 504842, 2011. Chaperonin Mm-Cpn (Methanococcus maripaludis). hit rate 0.031% among 330,000. purified Mm-Cpn ATPase, ADP Transcreener TR-FRET. Potency, µM (highest dose often 76.9 µM), inactives show top-dose activity, negative = inhibition, hits mostly inhibitors; also: potency is read from the fitted curve at half-maximal effect; % is scaled to controls: 0 for no effect and ±100 for the full control effect; nearly all actives have a fitted effect of over 80% in size
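25 nM Mm-CPN + cpd, 10 min 37°C; + 10 uM ATP, 30 min 37°C; buffer 30 mM Tris pH 7.4, 100 mM KCl, 5 mM MgCl2, 1 mM DTT; Transcreener ADP HTRF detection 30 min RT.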
p53 reactivation = qHTS assay for re-activators of p53 using a Luc reporter | Potency, µM (highest dose often 92.2 µM), for the others: at the highest dose activity change, positive = activation, actives largely listed as activators | H1299 p53-A138V BP100-luciferase reporter, luminescence, 24 h | hit rate 0.063% among 320,000; also: potency is read from the fitted curve at half-maximal effect; % of control where 0% means no effect; nearly all actives have a fitted effect of over 45% in size
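p53-null H1299 cells stably carrying temperature-sensitive p53-A138V and a BP100-luciferase reporter were pinned with compounds (4-point, 1:5 series) and held 24 hrs at 37 deg C. Luminescence was read 10 min after detection reagent.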
ALOX12 inh = Primary qHTS assay for inhibitors of human arachidonate 12S-lipoxygenase (ALOX12): Round 2. purified 12hLO, xylenol orange hydroperoxide absorbance. Polyunsaturated fatty acid lipoxygenase ALOX12 (Homo sapiens), P18054. AID 1671190, 2021. Potency, µM (titrated, usually from 108 µM), for the others: top-dose activity change, negative = inhibition, most hits filed as inhibitors. hit rate 1.1% among 580,000; also: potency is read from the fitted curve at half-maximal effect; % is scaled to controls: 0 for no effect and ±100 for the full control effect
Target sequence (P18054 whole entry, looked up): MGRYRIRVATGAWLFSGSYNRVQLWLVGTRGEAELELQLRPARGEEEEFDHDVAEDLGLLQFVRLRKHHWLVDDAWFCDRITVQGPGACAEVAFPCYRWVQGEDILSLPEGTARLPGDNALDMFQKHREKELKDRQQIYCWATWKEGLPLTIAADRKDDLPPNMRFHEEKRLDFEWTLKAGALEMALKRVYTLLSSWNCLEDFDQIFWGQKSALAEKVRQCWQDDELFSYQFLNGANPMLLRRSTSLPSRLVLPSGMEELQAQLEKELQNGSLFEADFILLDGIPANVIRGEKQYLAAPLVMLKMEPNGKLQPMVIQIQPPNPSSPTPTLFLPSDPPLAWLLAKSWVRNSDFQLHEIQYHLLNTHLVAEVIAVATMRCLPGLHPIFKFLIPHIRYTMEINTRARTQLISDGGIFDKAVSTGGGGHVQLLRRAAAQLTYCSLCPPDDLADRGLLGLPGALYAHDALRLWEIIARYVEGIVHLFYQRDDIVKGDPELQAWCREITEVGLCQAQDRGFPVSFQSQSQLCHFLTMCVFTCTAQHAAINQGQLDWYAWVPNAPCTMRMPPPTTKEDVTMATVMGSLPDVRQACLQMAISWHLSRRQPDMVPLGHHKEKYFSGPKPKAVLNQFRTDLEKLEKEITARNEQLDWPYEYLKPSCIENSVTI
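Purified human 12hLO (150 nM final) in 25 mM Hepes, 0.01% Triton X-100, pH 7.0 was preincubated 15 min at room temperature with compound. Then 40 uM arachidonic acid was added, 30 min. Hydroperoxide was read by Fe-XO absorbance ratio 573/405 nm.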
CCT modulator = High-Throughput Screening for Modulators of Cytosolic Chaperonin Activity; purified chaperonin ATPase assay, HTRF ADP detection, 30 min; activity change, % (concentration not given with the values), hits read low; hit rate 0.3% among 360,000; AID 651819, 2012; in the data active = activity change below about -30%; also: % is scaled to controls: 0 for no effect and ±100 for the full control effect
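TRiC (40 or 20 nM final, by batch activity) in 30 mM Tris pH 7.4, 100 mM KCl, 5 mM MgCl2, 1 mM DTT was treated with compound at 76 uM single dose, then 10 uM ATP, 30 min at 37 °C. ADP was read by HTRF Transcreener.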
ASM inhibitor = Inhibitors of Secretory Acid Sphingomyelinase (S-ASM): qHTS; Sphingomyelin phosphodiesterase (Homo sapiens), P17405; placental ASM, HMU-PC fluorogenic substrate, 60 min; Potency, µM (top dose mostly 57.5 µM), for the others: at the highest dose activity change, negative = inhibition, usual class: inhibitors; hit rate 0.006% among 340,000; also: potency is read from the fitted curve at half-maximal effect
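HMU-PC0 cleavage (9 uM final) by human placental ASM, 60 min at 37 °C following 10 min compound exposure at RT; stopped at pH 10, fluorescence Ex 386/Em 447 nm.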
PINK1 expr mod = A Quantitative High throughput Screen to Identify Chemical Modulators of PINK1 Expression; PINK1 immunofluorescence, high-content cytometry, 24 h; AID 624263, 2012; Potency, µM (titrated, usually from 76.6 µM), without a hit: at the top dose activation (PINK1 increase), hits mostly activators; hit rate 0.2% among 410,000; active = well fitted activation curve with a large enough effect; inconclusive = small, poorly fitted or top-dose-only effect; cell line not stated here; also: potency is read from the fitted curve at half-maximal effect; % of control where 0% means no effect; nearly all actives have a fitted effect of over 65% in size
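Fluorescence from anti-PINK1 antibody, together with nuclear and cell stains, was scanned on a laser-scanning cytometer. Before staining, stable-line cells were incubated 24 hours with compounds at 5 concentrations; primary antibody 12 h at 10 degrees C.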
The depositor's hits bear a star; ? = inconclusive; nt = not tested or not shown; ! = not confirmed by another sample; [ ] = another dose, or the depositor's remark. Unless noted, calls follow the shape of the dose curve; as a rule, active = well fitted curve in the direction sought with a large enough effect; inconclusive = small, poorly fitted or top-dose-only effect, or another doubt; inactive = no such curve, though single readings can be large; an effect the other way counts as inactive or inconclusive.

SMILES	MmCpn inh	p53 reactivation	ALOX12 inh	CCT modulator	ASM inhibitor	PINK1 expr mod
COc1ccc(NC(=S)N/N=C2/CCCc3c(C)cc(C)cc32)cc1	3%	-4%	0%	-1	-5%	10%
CCN1C(=O)/C(=C/c2cnn(CC)c2C)SC1=S	2%	19%	-11%	-4	-2%	12%
CCOc1cc(CNc2ccc(N3CCN(C(C)=O)CC3)cc2)cc(Br)c1OC	-8%	-10%	?	0	-3%	2%
Fc1cccc(CCN2C(=S)NC[C@@H]2CC2CCCCC2)c1	1%	8%	40µM*	-1	-7%	0%
Cc1cc(C)n(Cc2ccc(C(=O)Nc3cccc(Br)c3)o2)n1	2%	1%	?	0	-9%	2%
CC1(CCc2ccccc2)NC(=O)N(CC(=O)Nc2c(F)cccc2F)C1=O (configuration not stated)	-3%	11%	-1%	-51*	3%	0%
O=C1CSC(=S)N1N=Cc1ccc(Cl)cc1Cl	nt	nt	35µM*	0	1%	1%
Cc1nc2c3ccccc3ccc2c2ccccc12	nt	nt	39%	nt	nt	nt
COc1cccc(C2NC(=S)N(Cc3ccc(F)cc3)C(C)=C2C(C)=O)c1 (configuration not stated)	nt	nt	45µM*	nt	nt	nt
Oc1c(CN2CCCCC2)cc(Br)c2cccnc12	0%	-14%	5.6µM*	-1	1%	3%
O=C(NC(=S)Nc1c(Cl)cc(Cl)cc1Cl)c1ccccc1	nt	nt	35µM*	0	nt	6%
Cc1c(Cl)cccc1NC(=O)c1nc2ccccc2nc1N1CCN(C)CC1	nt	nt	-5%	nt	nt	nt
CC(=O)C1=C(C)N(CC(C)C)C(=S)NC1c1ccc(Br)cc1 (configuration not stated)	nt	nt	40µM*	nt	nt	nt
O=C(C1COc2cc(S(=O)(=O)NCc3ccc(Cl)cc3)ccc2O1)N1CCCCCC1 (configuration not stated)	nt	nt	-24%	nt	nt	nt
COCCSc1nc2c(c(=O)[nH]c(=O)n2C)n1CCCc1ccccc1	1%	-2%	28µM*!	2	-1%	1%
Cn1cc(C(=O)C(=O)NCCc2ccccc2)c2ccccc21	3%	-3%	0%	-51*	0%	3%
CCOC(=O)C1CCCCN1Cc1cccc(OCc2ccccc2)c1 (configuration not stated)	0%	0%	23%	2	-1%	9%
COc1ccccc1CNCc1cc(OC)c(OC)cc1OC	-2%	-5%	?	-3	6%	2%[38.3 µM]
CCOC(=O)C(NC(=O)c1ccc(OC)cc1)(Nc1ccc(OC)cc1)C(F)(F)F (configuration not stated)	nt	nt	9%	nt	nt	nt
Cc1ccc2c(CN(C)CCOc3ccc(Cl)cc3)cc(=O)oc2c1	nt	nt	35µM*	nt	nt	nt
CCCCCCCCS(=O)CCCCC(=O)O (configuration not stated)	nt	nt	22%	nt	nt	nt
Cc1ccc(C(=O)/C=C/c2ccc(-c3ccc(C)c(Cl)c3)o2)cc1	nt	nt	14µM*	nt	nt	nt
CCN(CC)c1ccc2nc3c4ccccc4c(=O)cc-3oc2c1	-4%	nt	5%	-48*	0%	0%
CCCS(=O)(=O)c1c(S(=O)(=O)CCC)c2c(N)cccn2c1C(=O)c1ccc(Br)cc1	-5%	-2%	6.3µM*	-1	-13%	-2%
CN(C)c1ccc(/C=C/c2nc3ccccc3s2)cc1	0%	-8%	14%	-1	70%	45µM*
SMILES	MmCpn inh	p53 reactivation	ALOX12 inh	CCT modulator	ASM inhibitor	PINK1 expr mod
CN(CC(=O)Nc1ccc(F)c(F)c1F)C(=O)CCc1nc2sc3c(c2c(=O)[nH]1)CCCC3	?	4%	18µM*	-1	14%	8%
C=C(COC(C)=O)C1Cc2c(ccc3c2OC2COc4cc(OC)c(OC)cc4C2C3=O)O1 (configuration not stated)	nt	nt	-26%	nt	nt	nt
CC(Nc1ccccc1[N+](=O)[O-])c1cccc(S(N)(=O)=O)c1 (configuration not stated)	nt	nt	-3%	nt	nt	nt
CCCOC(=O)c1c(-c2ccc(OCC)cc2)csc1NC(=O)c1ccoc1C	nt	nt	80%	nt	nt	nt
NC(=O)C1CCN(c2nc(C3CC3)nc3c2nnn3Cc2ccccc2Cl)CC1	1%	2%	-12%	2	0%	11µM*
CCCCn1c(N)c(N(CC(C)C)C(=O)c2cccc(S(=O)(=O)N3CCCCCC3)c2)c(=O)[nH]c1=O	-9%	6%	42%	-81*	14%	-1%
Cc1ccc(C2NC(=O)N(CC(=O)Nc3ccc(Br)c(C)c3)C3=C2C(=O)OC3)cc1 (configuration not stated)	nt	nt	8.9µM*	nt	nt	nt
Cc1ccc(NC(=O)N2CCCC(Cn3c(C4CC4)nc4cccnc43)C2)cc1C (configuration not stated)	nt	nt	15%	nt	nt	nt
Cc1nc2ccccc2c(C)c1C(=O)c1ccc(Cl)cc1	nt	nt	7.9µM*	nt	nt	nt
COc1ccc(-c2cc(CNc3nc(NC(C)C)nc4cc(-c5ccccc5)sc34)on2)cc1	nt	nt	45µM*	0	nt	0%
COc1ccccc1N(C(=O)CCl)c1cn(C(C)=O)c2ccccc12	0%	-13%	0%	1	2%	-2%
CCn1cnnc1SCC(=O)Nc1sc2c(c1C#N)CCC(C)C2 (configuration not stated)	nt	nt	70%	nt	nt	nt
Cc1ccc(CC/C=N/NC(N)=S)o1	nt	nt	2%	nt	nt	nt
COc1ccc2[nH]cc(CCNc3ccnc(-c4ccc5c(c4)OCO5)n3)c2c1	nt	nt	45µM*	nt	nt	1%
CC(C)Oc1ccc(C(CC(=O)O)NC(=O)c2ccc(Cl)cc2)cc1 (configuration not stated)	nt	nt	-25%	nt	nt	nt
Cc1cc(C)n(-c2nc3ccccc3nc2N2CCN(S(=O)(=O)c3ccc(C)c(C)c3)CC2)n1	nt	nt	30%	nt	nt	nt
Cc1ccc(NC(=O)Cn2nc3c(cc2=O)CCCC3)c(Cl)c1	nt	nt	23%	nt	nt	nt
CCCC(=O)N1CCN(c2nc(C)c3c(c2C#N)CCCC3)CC1	nt	nt	-42%	nt	nt	nt
O=C(NC[C@H]1O[C@@H](CO)[C@@H](O)[C@H]1N1CCN(c2ccccn2)CC1)c1ccccc1	nt	nt	2%	nt	nt	nt
Cc1ccc(-c2cc(C(=O)Nc3nnc(C4CC4)s3)c3ccccc3n2)o1	nt	nt	7.9µM*	nt	nt	nt
CC(CN1CCCCC1)NC(=O)c1scnc1-c1ccccc1 (configuration not stated)	nt	nt	5.6µM*	-1	nt	-1%
COCCNc1ncnc2ccc(-c3ccccc3C(F)(F)F)cc12	nt	nt	20µM*	nt	nt	1%
CC(C)C(=O)Nc1cccc(NC(=S)NC(=O)c2ccc3c(c2)OCO3)c1	0%	10%	3.5µM*	0	-3%	5%
